# Measured values as given in PubChem BioAssay AID652104 (National Center for Advancing Translational Sciences (NCATS), 2013).
# The campaign covered roughly 410,000 compounds. About 7,200 (1.8%) were called active. Entries that show only a call come without a potency. Roughly 7% stayed inconclusive and do not appear here. This is one part of a sample in which actives are shown more often than they occur. The call rests on the fitted dose curve; in most records, active means well fitted activation curve with a large enough effect; inconclusive means small, poorly fitted or top-dose-only effect, or another doubt; inactive means no such curve, though single readings can be large or run the other way.
# Experiment: qHTS of TDP-43 Inhibitors; further: nearly all actives have a fitted effect of over 50% in size
# Conditions: TDP-43 expressing yeast growth rescue, BacTiter-Glo, 24 h; series mostly up to 46.1 µM
# Text: The goal of this project is to identify new chemical probes capable of reversing the toxicity associated with TDP-43 which is associated with frontotemporal lobar degeneration and amyotrophic lateral sclerosis. These compounds will provide a complementary approach to deciphering the tangled mechanisms of toxicity and protection that we have uncovered through genome-wide genetic screens and are beginning to uncover in a large-scale proteomics analysis with mass spectroscopy.
# To this end, a miniaturized assay was developed to be screened against the Molecular Libraries Small Molecule Repository (MLSMR) to discover TDP-43 inhibitors. Please note that in the set-up this yeast-based assay compounds that inhibit as TDP-43, have a read-out as activators.
# NIH Chemical Genomics Center [NCGC]
# NIH Molecular Libraries Probe Centers Network [MLPCN]
# Assay Submitter (PI): Susan Lindquist, Whitehead Institute/MIT
# Dispense 2.5 microL yeast galactose medium per 1536-well plate, pin compound, dispense 2.5 microL TDP-43 expressing yeast in galactose medium at OD600=0.02 (pregrown in raffinose medium to mid-log phase) per well, incubate for 24 hr at 30 deg C, and cell growth will be measured using 5 microL of Bactiter/Glo reagent to entire plate and read using Luminescence Protocol in ViewLux.
# Potency means the concentration at half of the fitted maximal effect.
Structure (SMILES),Potency,growth rescue (activation)
CN(C)c1ccc(-c2nnc(-c3cccnc3)o2)cc1,10 µM (active),–
Cc1ccc(C)n1-c1nnc(N2CCC(C(=O)NCc3ccccc3Cl)CC2)s1,inactive,–
COC(=O)[C@]1(S(=O)(=O)c2ccccc2)C[C@@H]2ON=C(c3ccc(OC)cc3)[C@@H]2C1,17.8 µM (active),–
COc1ccccc1NC(=O)CCC(=O)N1CC(C)Oc2ccc(C)cc21 (centres undefined),inactive,–
CCc1ccc(C2CC(=O)c3c([nH]c(C(=O)OCc4ccc(C)cc4)c3C)C2)cc1 (centres undefined),inactive,–
CCOC(=O)c1ccc(NC(=O)c2nc(SCc3ccc(F)cc3)ncc2Cl)cc1,inactive,–
O=C(CCn1ccc2cc(S(=O)(=O)N3CCCC3)ccc21)NCc1cccc(Cl)c1,inactive,–
Cc1ccc(Cl)cc1NC(=O)/C(C#N)=C\c1cn(Cc2ccc(F)cc2)c2ccccc12,inactive,–
CSc1ccc(CCNC(=O)C2CCN(c3nnc(-n4cccc4)s3)CC2)cc1,inactive,–
O=C(Nc1cccc2ccccc12)NC1CC1,inactive,–
COc1ccc(-c2ccc(C(=O)NC(C)C)c3occc23)c(C)c1,28.2 µM (active),–
Cc1ccc(NC(=O)CSc2nc3c([nH]c4ccccc43)c(=O)n2-c2ccccc2)c(C)c1,inactive,–
O=C(NCCc1ccccc1)c1ccc2c(c1)N(Cc1ccccc1)C(=O)c1ccccc1S2(=O)=O,inactive,–
COc1ccc(CNC(=O)c2ccc3oc(C(C)C)nc3c2)cc1,inactive,–
O=C(Nc1ccc(-c2nc3cc(NC(=O)c4ccccc4Cl)ccc3o2)cc1)c1ccccc1Cl,inactive,–
Cc1ccc(CNS(=O)(=O)c2ccc3c(c2)N(C)CCO3)cc1,15.8 µM (active),–
Cc1ccccc1N1CC(C(=O)Nc2ccc3c(c2)OCO3)CC1=O (centres undefined),inactive,–
CC(C)(C)C(=O)c1c(N)[nH]c(C(=O)c2ccccc2)c1-c1ccc(F)cc1,inactive,–
O=S1(=O)CC(N2CCC(Cc3ccccc3)CC2)CN1Cc1ccccc1 (centres undefined),inactive,–
O=C(Nc1ccc2c(c1)OCO2)c1sc2cc(Cl)ccc2c1Cl,inactive,–
CSc1ncc(C(=O)NCc2ccccc2Cl)c(C(F)(F)F)n1,inactive,–
CCC(=O)N1CCc2cc(Br)cc(S(=O)(=O)NCc3ccc(Cl)cc3)c21,inactive,–
Cc1nnc(-c2ccc(Oc3ccc(C)c(C)c3)c([N+](=O)[O-])c2)o1,20 µM (active),–
O=S1(=O)CCOC[C@H](Cc2ccccc2)N1Cc1ccccc1Br,inactive,–

Structure (SMILES),Potency,growth rescue (activation)
O=C(CSc1nnc(CNC(=O)c2ccc(F)cc2)o1)Nc1ccc2c(c1)OCO2,inactive,–
Cc1cc(-c2ccccc2)n2nc(-c3ccccc3)cc2n1,inactive,–
COc1cccc(CNC(=O)Cn2ncn3c(cc4ccccc43)c2=O)c1,inactive,–
COc1ccc(Nc2cc(Cl)ccc2C(=O)O)cn1,10 µM (active),–
COCCNc1ncnc2c1c(-c1ccccc1)cn2-c1ccc(C)c(Cl)c1,12.6 µM (active),–
CCc1ccccc1NC(=O)c1cnn(-c2ccc(F)cc2)c1C1CCNCC1,inactive,–
Cc1ccc(NC(=O)Cn2c(=O)n(-c3ccccc3)c(=O)c3c4c(sc32)CCCC4)cc1,inactive,–
Cc1cccc(NC(=O)N2CCN(C)c3ncccc32)c1C,inactive,–
Cc1cccc(CSc2nc3ccncc3n2Cc2ccc(C(=O)O)cc2)c1,inactive,–
COc1ccc(-c2ccc(CCC(=O)O)n2-c2ccc(O)cc2)cc1,–,-16.9% [at 9.22 µM] (inactive)
O=C(COc1ccc(Cl)cc1)NCCSc1ccccc1,17.8 µM (active),–
COc1ccc2ncc3c(-c4ccc(C)c(C)c4)nn(CC(=O)NC4CCCC4)c3c2c1,inactive,–
COc1ccc(-c2nc3ccccc3o2)cc1NC(=O)c1cc([N+](=O)[O-])ccc1N1CCOCC1,inactive,–
CC(C)(C)NC(=O)NC(=O)COC(=O)Cc1c(F)cccc1Cl,inactive,–
CCCCN(C)CCCNC(=O)CN1N=C(c2ccc(OC)cc2)CCC1=O,inactive,–
Cc1ccc2cccc(NC(=O)c3cccc4ccccc34)c2n1,inactive,–
CCOc1ccc(OCC)c(NC(=O)c2cc(C)nc3c2c(C)nn3-c2cccc(Cl)c2C)c1,–,19.8% [at 9.22 µM] (inactive)
CCOC(=O)C1CCCN(C(=O)C2CCN(c3nnc(-n4cccc4)s3)CC2)C1 (centres undefined),inactive,–
Cn1c(=O)sc2cc(NS(=O)(=O)c3ccc(C(C)(C)C)cc3)ccc21,inactive,–
CCCCn1cc(S(=O)(=O)c2ccc(OCC)cc2)c(=O)c2cc(OC)c(OC)cc21,inactive,–
Cc1ccc(NC(=O)c2sc3nc(N)c(C#N)cc3c2N)cc1,inactive,–
CCOc1ccc(N2CC(C)Cn3c2nc2c3c(=O)n(Cc3c(F)cccc3Cl)c(=O)n2C)cc1 (centres undefined),inactive,–
CC(=O)C1=C(C)NC(=O)NC1c1ccc2c(c1)OCO2 (centres undefined),inactive,–
Cc1ccc(S(=O)(=O)NCc2cn3ccsc3n2)c(C)c1,inactive,–

Structure (SMILES),Potency,growth rescue (activation)
Cc1ccc(Cl)cc1NC(=O)CCC(=O)N1CC(C)Sc2ccccc21 (centres undefined),25.1 µM (active),–
c1ccc(Nc2n[nH]nc2-c2ccccc2)cc1,12.6 µM (active),–
COc1ccccc1Nc1c2c(nc3ccc(NC(=O)/C=C/c4cc(OC)c(OC)c(OC)c4)cc13)CCCC2,inactive,–
Cn1c(=O)c2sccc2n2c(CCC(=O)NCc3ccccc3Cl)nnc12,inactive,–
Cc1cc(C)cc(NC(c2nnc(-c3cccc(F)c3)o2)c2ccc(F)cc2Cl)c1 (centres undefined),inactive,–
CCCOc1ccc(C2c3c(-c4ccccc4O)n[nH]c3C(=O)N2Cc2cccnc2)cc1 (centres undefined),inactive,–
CCOC(=O)c1ccc(-c2ccc(/C=C(\C#N)C(=O)Nc3ccc(C)cc3)o2)cc1,inactive,–
Cc1ccc(N(CC(=O)NCc2ccc(Cl)cc2)S(=O)(=O)N(C)C)cc1,inactive,–
COc1ccc(NC(=O)CSc2ncnc3[nH]ncc23)cc1,inactive,–
CCS(=O)(=O)N1CCC(n2c(C)nc3cccnc32)CC1,inactive,–
CCOc1ccc(-n2c(C)nc3c(cnn3-c3ccc(C)cc3)c2=O)cc1,inactive,–
O=C(COc1ccccc1)Nc1nonc1NC(=O)COc1ccccc1,inactive,–
COc1ccc(C2=NC(c3ccncc3)=Nc3ccc(Br)cc3N2)cc1,inactive,–
Cc1cccc(N2CCN(C3=C(c4ccccc4)C(=O)c4ccccc43)CC2)c1C,inactive,–
CCOc1ccc(C(=O)NCC(=O)N2CCN(c3ccc(C(F)(F)F)cn3)CC2)cc1,inactive,–
Cc1cc(NC(=O)c2cccc(Cl)c2)ccc1-c1cc2ccccc2oc1=O,inactive,–
S=c1[nH]nc2c3c4c(sc3ncn12)CCCC4,4.47 µM (active),–
COc1ccc(Br)cc1C1CC(=O)Nc2c1c(C)nn2-c1nc(C)cc(C)n1 (centres undefined),–,10.5% [at 9.22 µM] (inactive)
CN(Cc1ccccc1)c1ccc(-c2nc(-c3ccccc3)no2)cc1[N+](=O)[O-],inactive,–
CCn1nnnc1SCC(=O)c1ccc(C)cc1C,inactive,–
CCOc1cc(/C=N/Nc2cc(C)nc3ccc(C)cc23)ccc1O,15.8 µM (active),–
CC(NC(=S)Nc1ccccc1)C(c1cccs1)N1CCOCC1 (centres undefined),inactive,–
COc1ccc(-n2ccn(CC(=O)Nc3ccc(C)c(C)c3)c(=O)c2=O)cc1OC,inactive,–
CC(C)(C)c1ccc(S(=O)(=O)Nc2ccc(O)c(Sc3nc4ccccc4s3)c2)cc1,inactive,–

Structure (SMILES),Potency,growth rescue (activation)
CS(=O)(=O)N(CC(=O)Nc1ccc(Cl)c(Cl)c1)C1CCCCC1,15.8 µM (active),–
CCc1cc2c(N3CCN(c4nnc(CC)s4)CC3)ncnc2s1,17.8 µM (active),–
CC(NC(=O)c1cc(Sc2ccc(F)cc2F)nc2ccccc12)c1ccccc1 (centres undefined),inactive,–
COc1cccc(NC(=O)C2CCN(c3cc(C)nc4c(-c5ccc(Cl)cc5)c(C)nn34)CC2)c1,inactive,–
CCSc1nnc(NC(=O)c2cc(=O)c3cc(C)c(C)cc3o2)s1,inactive,–
CCN(C(=O)Cc1c(C(=O)O)n(CC)c2ccccc12)c1ccccc1C,25.1 µM (active),–
CCOC(=O)C1=C(c2ccccc2)Nc2ncnn2C1c1ccc(Cl)cc1 (centres undefined),inactive,–
O=C(CSc1ccc(C(F)(F)F)cc1[N+](=O)[O-])NCCOc1ccccc1,inactive,–
Cc1c(Cl)cccc1NC(=O)C1CCCN(C(=O)c2cnn(-c3ccccc3)c2-n2cccc2)C1 (centres undefined),inactive,–
COC(=O)c1ccccc1NC(=O)CSc1n[nH]c(-c2ccncc2)n1,inactive,–
COCCCNC(=S)N1CCCC(c2nc3cc(C)c(C)cc3[nH]2)C1 (centres undefined),–,-14.1% [at 0.397 µM] (inactive)
CC(C)c1ccc(Nc2nnc(SCC(=O)c3nnc(-c4ccccc4)o3)s2)cc1,20 µM (active),–
O=[N+]([O-])c1cc(-c2nc(-c3ccccc3)no2)ccc1NCc1ccco1,inactive,–
Cc1ccc(N2CCN(c3ccc([N+](=O)[O-])cn3)CC2)c(C)c1,inactive,–
O=C(OCC(=O)N1CCOCC1)c1ccc(N2CCOCC2)c([N+](=O)[O-])c1,–,7.7% [at 9.22 µM] (inactive)
S=C(NCC1CCCO1)N1CCN(c2ccc(Cl)c(Cl)c2)CC1 (centres undefined),22.4 µM (active),–
CCCN(CCC)CCNC(=O)Cn1cnc2sc(C)c(S(=O)(=O)N3CCC(C)CC3)c2c1=O,inactive,–
O=C(Cn1c(=O)n(Cc2cccs2)c(=O)c2cccnc21)Nc1ccc(F)cc1,inactive,–
O=C(NCc1ccc(F)cc1)c1ccc(Cn2c(SCc3ccc(F)cc3)nc3cccnc32)cc1,inactive,–
CC(=O)Nc1ccc(NC(=O)COc2ccccc2C(=O)Nc2cccc(Cl)c2Cl)cc1,inactive,–
CCc1nn(CCCC(=O)NCc2ccccc2OC)c(=O)c2cc3occc3n12,inactive,–
CC(C)OC(=O)c1ccc(COc2ccc3ccc(=O)oc3c2)o1,11.2 µM (active),–
